# In the supplement of paper PMC12645437, “Orthogonal IMiD-Degron Pairs Induce Selective Protein Degradation in Cells” (ACS Chemical Biology, 2025):
# Over roughly 8,300 sequences, “log2 fold change of degron read counts, EGFP-low vs EGFP+ sorted cells (limma voom), compound-induced degradation” has its median near -1.1; the highest 2% begin near 3.2. Shown is part of a subset that was picked to be rich in the highest values.
# Target: T1, CRBN, Q96SW2
# T1 chain: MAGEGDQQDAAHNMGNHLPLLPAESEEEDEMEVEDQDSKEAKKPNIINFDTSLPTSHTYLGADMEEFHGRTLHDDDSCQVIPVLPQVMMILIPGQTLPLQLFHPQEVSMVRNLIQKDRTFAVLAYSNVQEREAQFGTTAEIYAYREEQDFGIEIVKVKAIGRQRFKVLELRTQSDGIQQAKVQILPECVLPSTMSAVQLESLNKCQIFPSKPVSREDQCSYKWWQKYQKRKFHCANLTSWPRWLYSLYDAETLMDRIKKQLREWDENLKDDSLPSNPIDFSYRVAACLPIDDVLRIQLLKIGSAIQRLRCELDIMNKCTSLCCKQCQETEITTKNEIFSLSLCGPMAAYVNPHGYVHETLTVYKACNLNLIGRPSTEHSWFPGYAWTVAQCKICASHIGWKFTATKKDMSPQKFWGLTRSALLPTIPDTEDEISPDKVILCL
# Experiment: log2 fold change of degron read counts, EGFP-low vs EGFP+ sorted cells (limma voom), compound-induced degradation; higher = more compound-induced degradation of the degron-EGFP fusion; degrons are variants of IKZF1/3 zinc finger 2; compound dose not given here
# Details: Jurkat, 18 h
# [1] = compound: compound 19 (5-tert-butyl-thalidomide)
# [2] = compound: compound 22 (5-morpholino-thalidomide)
# [3] = compound: compound 33 (diphenyl IMiD analogue)
# 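Further: pooled lentiviral library of zinc finger degron-EGFP fusions in mCherry-positive Jurkat cells, FACS-sorted after compound exposure, with degron abundance counted by next-generation sequencing.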
Sequence,log2 fold change of degron read counts [1],log2 fold change of degron read counts [2],log2 fold change of degron read counts [3],log2 fold change of degron read counts (compound: thalidomide)
"FICPICGRGFTQKGNLLRHIKL [46F_47I_49P_50I_52G_53R_54G_55F_67L_, Q9UKT9]",-2.06,-1.04,-0.776,0.0621
"FTCPICGHHFTQKGNLLRHIKL [46F_47T_49P_50I_52G_53H_54H_55F_67L_, Q9UKT9]",-2.5,-2.32,-1.56,-1.14
"FTCEQCGAKFTQKGNLLRHIKL [46F_47T_49E_50Q_52G_53A_54K_55F_67L_, Q9UKT9]",-1.64,-1.04,-1.94,0.449
"FSCPVCGAVFTQKGNLLRHIKL [46F_47S_49P_50V_52G_53A_54V_55F_67L_, Q9UKT9]",1.86,1.28,2.79,1.39
"FYCNICGAVFTQKGNLLRHIKL [46F_47Y_49N_50I_52G_53A_54V_55F_67L_, Q9UKT9]",1.85,2.59,1.47,-0.489
"FQCNICGAVFTQKGNLLRHIKL [46F_47Q_49N_50I_52G_53A_54V_55F_67L_, Q9UKT9]",-1.01,2.01,1.99,3.47
"FMCPVCGAVFTQKGNLLRHIKL [46F_47M_49P_50V_52G_53A_54V_55F_67L_, Q9UKT9]",-1.41,-0.169,1.97,1.09
"FQCPVCGAVFTQKGNLLRHIKL [46F_47Q_49P_50V_52G_53A_54V_55F_67L_, Q9UKT9]",-0.23,3.11,2.75,3.75
"FFCPQCGAVFTQKGNLLRHIKL [46F_47F_49P_50Q_52G_53A_54V_55F_67L_, Q9UKT9]",0.252,0.896,0.248,-0.636
"FDCPVCGAVFTQKGNLLRHIKL [46F_47D_49P_50V_52G_53A_54V_55F_67L_, Q9UKT9]",0.0323,-0.349,1.32,1.15
"FKCNICGAVFTQKGNLLRHIKL [46F_47K_49N_50I_52G_53A_54V_55F_67L_, Q9UKT9]",-2.43,-2.68,-2.59,-1.81
"FQCPQCGAVFTQKGNLLRHIKL [46F_47Q_49P_50Q_52G_53A_54V_55F_67L_, Q9UKT9]",-1.53,0.725,0.715,3.42
"FGCPVCGAVFTQKGNLLRHIKL [46F_47G_49P_50V_52G_53A_54V_55F_67L_, Q9UKT9]",3.56,2.4,2.72,1.15
"FVCPQCGAVFTQKGNLLRHIKL [46F_47V_49P_50Q_52G_53A_54V_55F_67L_, Q9UKT9]",-2.28,-1.6,0.556,-0.724
"FVCPVCGAVFTQKGNLLRHIKL [46F_47V_49P_50V_52G_53A_54V_55F_67L_, Q9UKT9]",-0.832,1.08,1.95,1.7
"FHCDQCGAPFTQKGNLLRHIKL [46F_47H_49D_50Q_52G_53A_54P_55F_67L_, Q9UKT9]",-0.672,-1.82,-1.8,-2.97
"FKCSVCGHPFTQKGNLLRHIKL [46F_47K_49S_50V_52G_53H_54P_55F_67L_, Q9UKT9]",-2.15,-2.09,-2.23,-1.7
"FYCPICGHMFTQKGNLLRHIKL [46F_47Y_49P_50I_52G_53H_54M_55F_67L_, Q9UKT9]",-1.06,-1.25,-0.462,-1.34

Sequence,log2 fold change of degron read counts [1],log2 fold change of degron read counts [2],log2 fold change of degron read counts [3],log2 fold change of degron read counts (compound: thalidomide)
"FECDVCGAMFTQKGNLLRHIKL [46F_47E_49D_50V_52G_53A_54M_55F_67L_, Q9UKT9]",-2.71,-3.65,-2.05,-1.53
"FWCEQCGANFTQKGNLLRHIKL [46F_47W_49E_50Q_52G_53A_54N_55F_67L_, Q9UKT9]",0.0998,2.8,-0.0431,-0.721
"FQCNVCGAVFTQKGNLLRHIKL [46F_47Q_49N_50V_52G_53A_54V_55F_67L_, Q9UKT9]",-1.74,1.21,1.22,3.41
"FICNVCGAVFTQKGNLLRHIKL [46F_47I_49N_50V_52G_53A_54V_55F_67L_, Q9UKT9]",-2.28,-1.69,0.455,-0.566
"FYCNVCGAVFTQKGNLLRHIKL [46F_47Y_49N_50V_52G_53A_54V_55F_67L_, Q9UKT9]",-0.0367,1.2,0.445,-1.56
"FRCPVCGAQFTQKGNLLRHIKL [46F_47R_49P_50V_52G_53A_54Q_55F_67L_, Q9UKT9]",-0.139,0.391,0.974,1.28
"FSCPVCGAQFTQKGNLLRHIKL [46F_47S_49P_50V_52G_53A_54Q_55F_67L_, Q9UKT9]",2.24,2.08,1.65,1.45
"FFCPVCGAQFTQKGNLLRHIKL [46F_47F_49P_50V_52G_53A_54Q_55F_67L_, Q9UKT9]",3.11,3.47,2.43,1.92
"FVCPVCGAQFTQKGNLLRHIKL [46F_47V_49P_50V_52G_53A_54Q_55F_67L_, Q9UKT9]",-0.526,2.62,2.83,2.98
"FMCPVCGAQFTQKGNLLRHIKL [46F_47M_49P_50V_52G_53A_54Q_55F_67L_, Q9UKT9]",-0.258,1.27,2.9,1.78
"FWCPVCGAQFTQKGNLLRHIKL [46F_47W_49P_50V_52G_53A_54Q_55F_67L_, Q9UKT9]",2.98,3.92,2.63,2.09
"FLCPVCGAQFTQKGNLLRHIKL [46F_47L_49P_50V_52G_53A_54Q_55F_67L_, Q9UKT9]",0.29,-0.0233,1.82,1.61
"FACPQCGAQFTQKGNLLRHIKL [46F_47A_49P_50Q_52G_53A_54Q_55F_67L_, Q9UKT9]",0.495,-1.5,-0.396,-1.08
"FWCPQCGAQFTQKGNLLRHIKL [46F_47W_49P_50Q_52G_53A_54Q_55F_67L_, Q9UKT9]",0.804,3.54,1.31,0.158
"FVCPQCGAQFTQKGNLLRHIKL [46F_47V_49P_50Q_52G_53A_54Q_55F_67L_, Q9UKT9]",-1.74,0.725,1.72,1.08
"FYCPVCGAQFTQKGNLLRHIKL [46F_47Y_49P_50V_52G_53A_54Q_55F_67L_, Q9UKT9]",2.88,3.65,2.38,1.69
"FCCPVCGAQFTQKGNLLRHIKL [46F_47C_49P_50V_52G_53A_54Q_55F_67L_, Q9UKT9]",2.69,2.25,2.84,2.3
